In PubChem BioAssay (NCI):
The panel holds about 83,000 compounds, 20% with a hit somewhere; the sample as a whole holds those more often.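 Treatment: one concentration, 48 hours, 96-well format. Scoring: percent growth, with anything below 10 considered active.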 Active and inactive are the calls of the source.

Tested on: HL-60(TB) leukemia
Assay: NCI-60 one-dose screen, 48 h (100 = growth as untreated, 0 = no growth, -100 = all killed)
Details: 10 µM unless noted

Compound	growth
CNCc1cccc2c1OCCOCCOCCN(C)S(=O)(=O)c1ccc(cc1)-c1cnc(N)c(n1)C(=O)N2	-37% (active)
Clc1ccc(-c2cn3ccsc3n2)c(Cl)c1Cl	85.7% (inactive)
COc1ccc(Nc2ncc(C#N)c(NCCCNC(=O)C3CCC3)n2)cc1	41% (inactive)
COC12C=C/C(=C(/C(=O)OCc3ccncn3)C(=O)CCCCCCCCC3(OC)C=C/C(=C(/C(=O)OCc4ccncn4)C(=O)CCCCCCCC1)O3)O2	-17.1% (active)
O=C(CNc1nnc(-c2ccc(Cl)cc2)o1)Nc1ccc(-c2nc3ccccc3s2)cc1	93.7% (inactive)
CCN1C(=O)N(CC)C2C1NN=c1s/c(=C\c3ccc([N+](=O)[O-])cc3)c(=O)n12 (stereo not given)	-37.9% (active)
C=COCCCCCCCCCCCCCCCCCC	73.8% (inactive)
CCOC(=O)C1=C(C)c2ccc(OC)c(OC)c2C1	106% (inactive)
N#C/C(=C\c1ccc(-c2ccc(F)cc2)o1)c1nc(-c2ccco2)cs1	98% (inactive)
Oc1ccc(Cl)cc1-c1cc(-c2ccc(Cl)cc2)n[nH]1	60.4% (inactive)
O=C(N=Nc1c(O)[nH]c2ccccc12)Nc1ccccc1Cl	78.3% (inactive)
Cc1ccc(C(=O)Nc2ccc(CN3CCN(C)CC3)c(C(F)(F)F)c2)cc1C#Cc1cnc(N)cc1C#N	-53.5% (active)
CSc1ccc(-c2ccccc(=O)c2O)cc1	-40.1% (active)
Cc1cc(Cl)ccc1Nc1nc(C(F)(F)F)ccc1C(=O)N/N=C/c1ccc(Cl)cc1	-33.8% (active)
COc1ncc(-c2ccc3ncnc(Nc4cccc(Cl)c4)c3c2)cc1NS(=O)(=O)C1CC1	36.7% (inactive)
Cc1cc(N2CCN(c3ccnc4cc(Cl)ccc34)CC2)nc(N2CCOCC2)n1	69.5% (inactive)
CS(=O)(=O)N(c1cc(-c2ccc3ncnc(Nc4cccc(Cl)c4)c3c2)cnc1Cl)S(C)(=O)=O	8.46% (active)
Cc1ccc(C(=O)NC2c3ccccc3Oc3ccccc32)cc1	-3.42% (active)
CC/C(=C(/c1ccc(Cl)cc1)c1ccc(OCCN2CCCCCC2)cc1)c1ccccc1	49.9% (inactive)
Nc1cc2c(cc1Br)-c1cc(Cl)ccc1C2=O	83.8% (inactive)

Compound	growth
O=C(Nc1cc(Br)ccn1)c1cc2cc(Nc3nc(-c4ccccc4)nc4ccccc34)ccc2oc1=O	87.3% (inactive)
NC1=Nc2cc(OCCCN3Cc4ccccc4C3)c(OCC3CC3)cc2C12CCCC2	62.5% (inactive)
COc1cc(OC)c(/C=C/c2cc[n+](C)c3ccccc23)c(OC)c1	-25.6% (active)
N=c1n(Cc2ccccc2)c(N)cc(=O)n1Cc1ccccc1	11.3% (inactive)
C=CCOC(=O)C(=O)OCC=C	68.7% (inactive)
COc1ccc(/C(C)=C(\c2ccc(OCCN3CCCCCC3)cc2)c2ccc(OC(=O)C3CCCCC3)cc2)cc1	-41.1% (active)
C#CC[C@@H]1C[C@]2(C)[C@H]3CC[C@@H]4[C@H]5C(C(=C)C)CC[C@]5(C(=O)NCCCCN)CC[C@@]4(C)[C@]3(C)CC[C@H]2C(C)(C)[C@H]1OC(C)=O (stereo not given in full)	-38.3% (active)
O=C1c2ccccc2C(=O)c2c([N+](=O)[O-])ccc(Cl)c21	111% (inactive)
C#CCNCCN1C(=O)c2ccc3c4c(ccc(c24)C1=O)C(=O)N(CCNCC#C)C3=O	-18.4% (active)
CN1C(=O)C2(NN=C(c3cccc4ccccc34)S2)c2ccccc21 (stereo not given)	34.7% (inactive)
Cc1ccc(-c2cc3c(SCC(=O)Nc4cc(C(F)(F)F)ccc4Cl)nccn3n2)cc1	12.6% (inactive)
CCOC(=O)c1c(NS(=O)(=O)c2ccc(C)cc2)sc2c1CCC1(C2)OCCO1	88.5% (inactive)
Cc1cc([N+](=O)[O-])c(C)cc1C(=O)O	107% (inactive)
CCN(CC)CCO/N=C1\CC(c2ccc(OC)c(OC)c2)Oc2ccccc21 (stereo not given)	78.4% (inactive)
CCN(CC)c1ccc(/C=C2\SC(=O)C(Nc3nnc(-c4cccnc4SCc4ccccc4)o3)C2=O)cc1 (stereo not given)	19.4% (inactive)
COc1cc2nc(Sc3sc(N)nc3C)n(-c3ccc(Oc4ccccc4)cc3)c(=O)c2cc1OC	78.9% (inactive)
CC(=O)Nc1c(Cl)cc(Cl)c2c1Cc1cc([N+](=O)[O-])ccc1-2	89.8% (inactive)
CC(=O)Nc1ccc(Cl)cc1Cl	109% (inactive)
Cc1ccc(/C=C/C(=O)c2ccc(NC(=O)CSc3nc4c([nH]3)c(=O)n(C)c(=O)n4C)cc2)c(C)c1	94.5% (inactive)
CC(C)(C)c1cc(Br)cc(C(C)(C)C)c1O	94.1% (inactive)
